# Measurements reported in PubChem BioAssay (NCATS).
# “And” between values parts separate entries of the source, which are not always exact repeats. Identical values can stand only once. Inconclusive results are not listed. The source made the active and inactive calls. Unless noted, calls come from the whole dose curve; as a rule, active = well fitted curve in the direction sought with a large enough effect; inconclusive = small, poorly fitted or top-dose-only effect, or another doubt; inactive = no such curve, though single readings can be large; an effect the other way counts as inactive or inconclusive.
# What was measured:
# [1] = AP1 Signaling Pathway (AID 357; active = well fitted curve in either direction with a large enough effect, not every such curve was filed as active; note: % is set by controls: 0 for no effect and ±100 for the full control effect)
# Procedure, shortened: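 AP-1-bla ME-180 cells with beta-lactamase reporter under AP-1 response element, stimulated with EC50 EGF; compounds titrated, 5 hours at 37 degrees Celsius. CCF4 read at 460/530 nm ratio; positive and negative modulators judged by AC50.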
# [2] = Stat Signaling Pathway (AID 446; active = well fitted curve in either direction with a large enough effect, not every such curve was filed as active;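 note: ME-180 cervical cancer cells given 40 pM IL-6 alongside compound; SIE-controlled beta-lactamase reporter measured as 460/530 nm FRET emission ratio; % is set by controls: 0 for no effect and ±100 for the full control effect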)
# Procedure, shortened: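 ME-180 SIE-bla cells; overnight plating; cpd + IL-6 40 pM, 5 h, 37 C; LiveBLAzer 2.5 h RT; 460/530 nm emission ratio. Normalized to 300 pM IL-6 and 125 nM JAK inhibitor controls.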
# [3] = target: Glucocorticoid receptor (Homo sapiens) (UniProt P04150); experiment: GR-EFC Redistribution (AID 451; calls by dose curve; note: potency is the fitted concentration of half-maximal effect); settings: CHO-K1 GR-EFC translocation, beta-gal luminescence, 2 h
# Glucocorticoid receptor (Homo sapiens), sequence (P04150 whole entry, looked up, the tested form may be a part): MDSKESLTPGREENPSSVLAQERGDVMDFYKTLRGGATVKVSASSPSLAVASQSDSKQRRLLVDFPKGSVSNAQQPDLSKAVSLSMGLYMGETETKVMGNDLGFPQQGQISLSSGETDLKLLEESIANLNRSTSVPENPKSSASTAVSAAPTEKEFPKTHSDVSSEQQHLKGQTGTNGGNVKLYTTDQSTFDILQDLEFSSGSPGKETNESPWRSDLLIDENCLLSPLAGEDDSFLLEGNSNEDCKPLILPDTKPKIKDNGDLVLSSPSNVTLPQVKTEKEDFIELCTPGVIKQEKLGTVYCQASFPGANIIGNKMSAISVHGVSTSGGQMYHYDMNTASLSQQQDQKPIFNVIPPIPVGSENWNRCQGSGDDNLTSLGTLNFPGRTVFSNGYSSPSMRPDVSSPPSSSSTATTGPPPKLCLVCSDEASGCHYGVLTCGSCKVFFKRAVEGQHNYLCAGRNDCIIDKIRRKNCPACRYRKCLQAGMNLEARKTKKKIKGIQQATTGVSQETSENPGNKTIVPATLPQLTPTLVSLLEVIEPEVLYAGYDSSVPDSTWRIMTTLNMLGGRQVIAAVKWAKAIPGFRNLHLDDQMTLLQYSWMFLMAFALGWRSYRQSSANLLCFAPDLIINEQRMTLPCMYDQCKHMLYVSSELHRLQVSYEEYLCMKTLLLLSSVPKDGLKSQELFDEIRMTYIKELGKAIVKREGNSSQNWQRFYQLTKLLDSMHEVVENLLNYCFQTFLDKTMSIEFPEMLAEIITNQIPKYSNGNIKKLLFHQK
# Procedure, shortened: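 Translocation of GR-ED fusion to nuclear EA restores b-gal, read by luminescence after 1 h room-temperature detection. Engineered CHO-K1 biosensor cells, 1,000/well, exposed 2 h at 37 C to titrations up to 46 uM final.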
# [4] = target: Mitogen-activated protein kinase 10 (Mus musculus) (UniProt Q61831); experiment: JNK3 AlphaScreen Assay (AID 530; active = well fitted curve in either direction with a large enough effect, not every such curve was filed as active;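 note: kinase came from lysate of stimulated human HepG2 cells; signal reports phosphorylation of biotinylated GST-cJun 1-79 at Ser73 with 10 µM ATP; % is set by controls: 0 for no effect and ±100 for the full control effect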)
# Procedure, shortened: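 Room-temperature AlphaScreen kinase assay; pre-activated HepG2 lysate as JNK3 source, biotin-GST-cJun(1-79) substrate, 10 uM ATP, compound 15 min preincubation.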
# [5] = target: 3',5'-cyclic-AMP phosphodiesterase 4B (Homo sapiens) (UniProt Q07343); experiment: qHTS Assay for Inhibitors of PDE-IV (AID 607; active = well fitted activation curve with a large enough effect in the main read-out, with a control signal flat, not every such curve was filed as active; note: % of control where 0% means no effect)
# 3',5'-cyclic-AMP phosphodiesterase 4B (Homo sapiens), sequence (Q07343 whole entry, looked up): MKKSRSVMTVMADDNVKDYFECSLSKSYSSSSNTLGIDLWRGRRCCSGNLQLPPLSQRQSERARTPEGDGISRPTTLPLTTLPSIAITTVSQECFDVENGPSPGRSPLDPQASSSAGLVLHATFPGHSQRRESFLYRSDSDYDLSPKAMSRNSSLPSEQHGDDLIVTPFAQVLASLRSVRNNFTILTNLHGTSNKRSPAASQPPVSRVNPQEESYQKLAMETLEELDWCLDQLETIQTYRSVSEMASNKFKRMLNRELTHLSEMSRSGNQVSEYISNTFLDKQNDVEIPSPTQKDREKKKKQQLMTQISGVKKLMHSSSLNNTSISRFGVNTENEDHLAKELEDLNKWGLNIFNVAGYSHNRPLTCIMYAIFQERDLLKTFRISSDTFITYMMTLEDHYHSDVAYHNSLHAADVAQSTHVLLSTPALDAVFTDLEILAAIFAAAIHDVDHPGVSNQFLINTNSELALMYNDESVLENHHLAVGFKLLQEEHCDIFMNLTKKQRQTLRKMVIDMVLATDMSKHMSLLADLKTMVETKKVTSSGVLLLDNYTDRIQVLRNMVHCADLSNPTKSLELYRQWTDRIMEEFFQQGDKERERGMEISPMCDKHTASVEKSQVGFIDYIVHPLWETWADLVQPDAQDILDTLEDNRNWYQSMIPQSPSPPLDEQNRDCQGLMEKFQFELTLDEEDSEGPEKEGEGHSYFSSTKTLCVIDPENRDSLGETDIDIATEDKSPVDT
# Procedure, shortened: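 ACTOne HEK293 cells carry a modified cAMP-gated CNG channel and express endogenous PDE4; plated 1000 cells/well, compounds up to 22.9 uM final. Membrane-potential dye fluorescence (ex 535/em 590) was read; parental cells received 10 uM forskolin + 100 uM RO 20-1724.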
# [6] = qHTS Assay for Lipid Storage Modulators (AID 1519; calls by dose curve); settings: Drosophila S3 cells, BODIPY lipid droplet/cell ratio, laser cytometry, cells loaded with oleic acid
# Procedure, shortened: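 Cells seeded at 5,000 per well were treated with compounds over a concentration series and loaded with oleic acid (400 uM, as added). Lipid droplet fluorescence (488 nm excitation, 500-530 nm channel) was read by laser-scanning cytometry and normalized to 20 uM Triacsin C.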
# [7] = Primary qHTS for small molecule stabilizers of the endoplasmic reticulum resident proteome: Secreted ER Calcium Modulated Protein (SERCaMP) assay (AID 1508630); note: % is set by controls: 0 for no effect and ±100 for the full control effect
# Procedure, shortened: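 GLuc-SERCaMP-expressing SH-SY5Y cells, pretreated 16 h with compound, are challenged with thapsigargin to empty ER calcium stores; after 4 h, coelenterazine is added directly to the medium and luminescence is imaged.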
# [8] = NFAT Signaling Pathway (AID 444; active = well fitted curve in either direction with a large enough effect, not every such curve was filed as active); settings: Jurkat NFAT-bla M1, carbachol, beta-lactamase ratio, 5 h
# Procedure, shortened: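 Read-out: CCF4 FRET ratio (460 nm/530 nm) after 1 h RT dye loading, used for %activity and AC50 from titration series. Cells: Jurkat NFAT-β-lactamase/M1 line, treated with compound plus 1 uM carbachol for 5 h, 37 °C.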
# [9] = target: Glucocorticoid receptor (Homo sapiens) (UniProt P04150); experiment: GR-GFP Redistribution (AID 450;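 active = compounds whose dose series gives a full or clear partial fitted curve of increased nuclear translocation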; note: potency is the fitted concentration of half-maximal effect); settings: U2OS GR-GFP nuclear translocation, laser cytometry, 2 h
# [10] = target: Cytochrome P450 3A4 (Homo sapiens) (UniProt P08684); experiment: qHTS Assay for Activators of Cytochrome P450 3A4 (AID 885); note: nearly all actives have a fitted effect of over 65% in size
# Cytochrome P450 3A4 (Homo sapiens), sequence (P08684 whole entry, looked up): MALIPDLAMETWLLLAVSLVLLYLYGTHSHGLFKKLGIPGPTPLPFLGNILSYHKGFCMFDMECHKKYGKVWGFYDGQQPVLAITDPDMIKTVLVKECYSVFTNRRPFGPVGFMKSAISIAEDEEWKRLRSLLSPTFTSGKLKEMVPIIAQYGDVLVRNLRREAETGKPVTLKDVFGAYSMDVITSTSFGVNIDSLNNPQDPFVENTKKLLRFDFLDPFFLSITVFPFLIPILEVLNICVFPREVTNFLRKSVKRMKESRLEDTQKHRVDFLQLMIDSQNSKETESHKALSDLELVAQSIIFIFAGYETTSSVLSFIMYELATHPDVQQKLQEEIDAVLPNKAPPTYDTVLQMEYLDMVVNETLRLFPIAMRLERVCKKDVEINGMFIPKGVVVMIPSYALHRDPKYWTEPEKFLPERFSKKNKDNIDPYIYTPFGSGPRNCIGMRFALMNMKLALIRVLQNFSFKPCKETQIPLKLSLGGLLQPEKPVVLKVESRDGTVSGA
# Procedure, shortened: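 20nM CYP3A4 + 25uM Luciferin-PPXE (=KM), 200mM KPO4; cpd 10 min RT; NADPH regen, 60 min RT; stop w/ detection buffer, 20 min; luminescence. Normalized to 57 uM ketoconazole.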
# [11] = target: Voltage-gated inwardly rectifying potassium channel KCNH2 (Homo sapiens) (UniProt Q12809); experiment: qHTS Assay for Small Molecule Inhibitors of the Human hERG Channel Activity (AID 588834);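 note: top concentration of the series differs between compounds; % is set by controls: 0 for no effect and ±100 for the full control effect; lower thallium flux fluorescence means stronger hERG block; nearly all actives have a fitted effect of over 50% in size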
# Voltage-gated inwardly rectifying potassium channel KCNH2 (Homo sapiens), sequence (Q12809 whole entry, looked up): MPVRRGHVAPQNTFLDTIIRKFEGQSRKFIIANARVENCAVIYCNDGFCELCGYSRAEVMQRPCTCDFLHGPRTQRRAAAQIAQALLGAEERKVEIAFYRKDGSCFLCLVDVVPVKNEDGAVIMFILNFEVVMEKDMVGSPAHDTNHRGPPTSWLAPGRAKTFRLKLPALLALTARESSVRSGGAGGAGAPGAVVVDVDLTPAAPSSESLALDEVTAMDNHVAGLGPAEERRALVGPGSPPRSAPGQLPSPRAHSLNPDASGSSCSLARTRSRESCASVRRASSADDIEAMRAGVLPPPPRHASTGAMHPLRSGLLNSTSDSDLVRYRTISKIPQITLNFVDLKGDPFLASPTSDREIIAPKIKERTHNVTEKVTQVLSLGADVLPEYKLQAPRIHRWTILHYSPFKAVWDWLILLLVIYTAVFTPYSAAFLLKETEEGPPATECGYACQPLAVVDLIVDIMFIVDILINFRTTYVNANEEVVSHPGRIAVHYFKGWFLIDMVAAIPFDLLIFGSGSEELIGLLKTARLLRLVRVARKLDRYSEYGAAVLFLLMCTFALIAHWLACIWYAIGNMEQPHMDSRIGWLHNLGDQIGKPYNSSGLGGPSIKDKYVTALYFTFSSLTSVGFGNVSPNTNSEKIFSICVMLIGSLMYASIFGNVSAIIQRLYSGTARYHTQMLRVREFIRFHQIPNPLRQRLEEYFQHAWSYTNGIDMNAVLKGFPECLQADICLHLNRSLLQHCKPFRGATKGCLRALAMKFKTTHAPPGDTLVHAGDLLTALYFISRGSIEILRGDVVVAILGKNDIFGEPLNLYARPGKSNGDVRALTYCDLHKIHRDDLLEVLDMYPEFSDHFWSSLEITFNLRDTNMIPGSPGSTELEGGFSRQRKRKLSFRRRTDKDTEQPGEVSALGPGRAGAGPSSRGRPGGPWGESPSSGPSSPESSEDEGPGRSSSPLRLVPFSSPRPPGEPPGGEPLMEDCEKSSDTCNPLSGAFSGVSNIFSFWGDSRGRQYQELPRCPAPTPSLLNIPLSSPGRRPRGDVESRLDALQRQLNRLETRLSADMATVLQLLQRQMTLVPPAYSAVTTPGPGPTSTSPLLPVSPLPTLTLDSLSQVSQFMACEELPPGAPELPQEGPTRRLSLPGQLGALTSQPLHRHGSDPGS
# Procedure, shortened: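 hERG-BacMam U2OS, 2000 cells/well; 0.7X FluxOR loading 1 hr RT dark; cpd ~10 min 37 °C; stim buffer; FDSS fluorescence 2 min @ 1 s; AC50 Hill fit.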
# [12] = target: Cytochrome P450 3A4 (Homo sapiens) (UniProt P08684); experiment: qHTS Assay for Inhibitors and Substrates of Cytochrome P450 3A4 (AID 884); note: potency is the fitted concentration of half-maximal effect; nearly all actives have a fitted effect of over 50% in size
# Procedure, shortened: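 20 nM human CYP3A4 with 25 uM Luciferin-PPXE (at KM) in 200 mM KPO4, preincubated 10 min with compound; NADPH regeneration started a 60 min RT reaction. Luciferin detected by luminescence, normalized to 57 uM ketoconazole as full inhibition.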
# [13] = Confirmation and Secondary Assay for Modulators of Hemoglobin Beta Chain Splicing at IVS2 654 locus (AID 910);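 note: HeLa cells stably carrying EGFP split by mutant beta-globin IVS2-654 intron; per-well total GFP intensity by laser scanning cytometry after 2-day treatment; % of control where 0% means no effect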
# Procedure, shortened: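 Readout: per-well total peak green fluorescence (488 nm ex, 500–520 nm em) from objects 5–250 µm, reflecting correct splicing of an EGFP-654 reporter. Compounds were applied for 2 days at 37 °C to overnight-plated HeLa EGFP-654 cells; controls were DMSO and 500 nM IVS2-654 PNA.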
# [14] = Confirmation and Secondary Assay for Modulators of Hemoglobin Beta Chain Splicing at IVS2 705 locus (AID 930);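 note: HeLa cells stably expressing the EGFP-705 splicing reporter; GFP fluorescence per well restored by corrected splicing of the IVS2-705 intron in EGFP; % of control where 0% means no effect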
# Procedure, shortened: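 HeLa EGFP-705 reporter; 500 cells/well, o/n 37C 5% CO2; cpd 2 d; 488 ex/500-520 em laser scan; total peak GFP intensity/well. Ref: 500 nM […] antisense PNA.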
# [15] = target: Ubiquitin carboxyl-terminal hydrolase 1 (Homo sapiens) (UniProt O94782); experiment: Inhibitors of USP1/UAF1: Pilot qHTS (AID 504865);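 note: rhodamine fluorescence freed from ubiquitin-rhodamine substrate followed over time; top concentration of the series differs between compounds; % is set by controls: 0 for no effect and ±100 for the full control effect; nearly all actives have a fitted effect of over 35% in size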
# Ubiquitin carboxyl-terminal hydrolase 1 (Homo sapiens), sequence (O94782 whole entry, looked up): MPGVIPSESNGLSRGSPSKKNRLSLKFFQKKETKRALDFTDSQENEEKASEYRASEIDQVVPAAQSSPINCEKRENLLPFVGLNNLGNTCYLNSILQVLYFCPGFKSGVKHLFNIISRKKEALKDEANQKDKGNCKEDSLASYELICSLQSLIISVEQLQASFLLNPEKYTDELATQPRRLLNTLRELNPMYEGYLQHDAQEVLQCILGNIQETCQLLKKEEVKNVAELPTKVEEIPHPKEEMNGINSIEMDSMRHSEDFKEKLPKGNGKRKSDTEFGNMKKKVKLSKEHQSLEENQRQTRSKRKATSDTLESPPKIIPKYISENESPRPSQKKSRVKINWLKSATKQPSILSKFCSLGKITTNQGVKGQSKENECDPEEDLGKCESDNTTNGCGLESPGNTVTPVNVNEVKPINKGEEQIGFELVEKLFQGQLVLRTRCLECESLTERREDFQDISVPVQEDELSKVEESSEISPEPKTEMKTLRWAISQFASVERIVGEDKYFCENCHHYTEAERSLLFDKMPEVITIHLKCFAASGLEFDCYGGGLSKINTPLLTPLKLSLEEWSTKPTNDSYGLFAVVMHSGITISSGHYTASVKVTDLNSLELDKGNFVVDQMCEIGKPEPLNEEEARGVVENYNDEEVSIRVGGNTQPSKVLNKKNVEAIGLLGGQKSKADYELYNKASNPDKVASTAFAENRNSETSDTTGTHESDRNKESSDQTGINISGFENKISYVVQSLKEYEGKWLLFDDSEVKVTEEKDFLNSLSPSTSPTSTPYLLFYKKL
# Procedure, shortened: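 In 50mM HEPES pH 7.8 containing 0.5mM EDTA, 1mM TCEP, 0.1 mg/ml BSA and 0.01% Tween-20, 1nM USP1/UAF1 is exposed to compound for 15 min, then Ub-Rho (150nM final) is added and fluorescence is read over time.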
# [16] = target: Lysosomal acid glucosylceramidase (Homo sapiens) (UniProt P04062); experiment: Glucocerebrosidase-p2 (AID 348; in the data active = potency below about 10 µM; note: potency is the fitted concentration of half-maximal effect); settings: purified GBA, blue fluorogenic substrate, 40 min
# Lysosomal acid glucosylceramidase (Homo sapiens), sequence (P04062 whole entry, looked up): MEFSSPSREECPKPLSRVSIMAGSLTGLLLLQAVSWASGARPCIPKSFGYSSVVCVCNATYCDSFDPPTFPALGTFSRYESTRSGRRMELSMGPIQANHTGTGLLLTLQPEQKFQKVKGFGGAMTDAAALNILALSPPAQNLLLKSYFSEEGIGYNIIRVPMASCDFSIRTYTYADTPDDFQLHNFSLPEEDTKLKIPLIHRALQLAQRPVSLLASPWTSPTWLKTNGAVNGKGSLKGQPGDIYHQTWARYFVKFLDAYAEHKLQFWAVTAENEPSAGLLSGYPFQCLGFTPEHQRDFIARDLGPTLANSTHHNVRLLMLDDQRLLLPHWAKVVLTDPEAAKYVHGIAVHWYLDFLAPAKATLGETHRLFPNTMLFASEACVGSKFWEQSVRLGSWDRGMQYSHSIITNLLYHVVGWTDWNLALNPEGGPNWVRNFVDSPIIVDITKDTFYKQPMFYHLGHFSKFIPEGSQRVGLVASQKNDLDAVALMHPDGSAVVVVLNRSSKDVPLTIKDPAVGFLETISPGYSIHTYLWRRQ
# Procedure, shortened: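 Compounds titrated from 0.6 nM upwards against 0.2 nM enzyme in pH 5.9 citric acid/KH2PO4, taurocholate, tween-20; blue fluorogenic substrate 80 uM, 40 min room temperature, stopped and read Ex 365/Em 440 for AC50.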
# [17] = target: Cytochrome P450 1A2 (Homo sapiens) (UniProt P05177); experiment: p450-cyp1a2 (AID 410; calls by dose curve; note: potency is the fitted concentration of half-maximal effect;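 for activity change, negative = inhibition: -100% = full effect of reference inhibitor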)
# Cytochrome P450 1A2 (Homo sapiens), sequence (P05177 whole entry, looked up): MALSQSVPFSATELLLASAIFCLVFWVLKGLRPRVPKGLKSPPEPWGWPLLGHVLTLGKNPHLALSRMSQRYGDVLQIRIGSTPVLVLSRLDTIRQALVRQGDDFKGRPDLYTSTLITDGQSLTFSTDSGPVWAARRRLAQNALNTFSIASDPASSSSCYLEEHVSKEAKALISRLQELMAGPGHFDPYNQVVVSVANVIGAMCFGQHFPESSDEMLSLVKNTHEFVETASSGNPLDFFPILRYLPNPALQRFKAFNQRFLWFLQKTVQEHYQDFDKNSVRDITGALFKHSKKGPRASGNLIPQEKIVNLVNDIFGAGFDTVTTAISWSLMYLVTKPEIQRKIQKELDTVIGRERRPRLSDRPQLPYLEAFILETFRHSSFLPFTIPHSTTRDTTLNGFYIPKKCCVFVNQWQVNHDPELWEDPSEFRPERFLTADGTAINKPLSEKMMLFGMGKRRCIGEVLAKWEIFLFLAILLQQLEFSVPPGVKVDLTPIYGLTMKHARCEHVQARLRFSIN
# Procedure, shortened: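 Inhibition was calculated relative to 57 uM furafylline (full inhibition). The reaction used human CYP1A2 at 20nM with Luciferin-ME at its Km, 100uM, driven by an NADPH-regenerating system for 60 min at room temperature.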
# [18] = target: Cytochrome P450 2D6 (Homo sapiens) (UniProt P10635); experiment: qHTS Assay for Inhibitors and Substrates of Cytochrome P450 2D6 (AID 891);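 note: luciferin methyl ether substrate demethylated by CYP2D6 with NADPH regeneration; % is set by controls: 0 for no effect and ±100 for the full control effect; nearly all actives have a fitted effect of over 60% in size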
# Procedure, shortened: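 Human CYP2D6 (5 nM) with 30 uM Luciferin-ME EGE (at Km) in 100 mM KPO4, compound preincubated 10 min, then NADPH regeneration system for 60 min at room temperature. Luciferin read by luminescence; normalized to 1.43 uM quinidine.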
# [19] = qHTS profiling for inhibitors of Plasmodium falciparum proliferation (AID 504749);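 note: 0% = DMSO vehicle and full inhibition = artemisinin control; nearly all actives have a fitted effect of over 60% in size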; settings: P. falciparum in erythrocytes, SYBR Green DNA, 72 h, at 28.7 µM (top of the series)
# Procedure, shortened: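 Three-day growth assay of blood-stage parasites in erythrocytes (0.3% parasitemia, 2.5% hematocrit) at 37 C, 5% CO2, quantified by SYBR Green DNA staining after overnight detergent lysis.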
# [20] = measured here: cell count channel max response
# [21] = measured here: lipid channel max response
compound,measurement,setting,value
CN1CCCC2(CCN(C(=O)c3ccco3)CC2)C1,outcome,[1],inactive
same,outcome,[2],inactive
same,Potency,[3],> 46 µM (inactive)
same,outcome,[4],inactive
same,Potency,[5],inactive
same,"activity change, negative = inhibition",[6]; at 57.5 µM (top of the series),-2.44% (inactive)
same,max response,[6]; [20],-24.9%
same,max response,[6]; [21],-25.6%
same,outcome,[7],inactive
CCc1c(C(=O)OC)ncc2[nH]c3cc(OC)c(OC)cc3c12,"activity change, negative = inhibition",[8]; at 38 µM (top of the series),-26.6% (inactive)
same,Potency,[9],> 46 µM (inactive)
same,Potency,[3],> 46 µM (inactive)
same,outcome,[4],inactive
same,Potency,[10],inactive
same,Potency,[11],inactive
same,outcome,[7],inactive
Cc1noc(C)c1C(=O)N1CCC[C@@]2(CCN(CC(C)C)C2)C1,outcome,[1],inactive
same,"activity change, negative = inhibition",[8]; at 7.69 µM (top of the series),12.5% (inactive)
same,Potency,[3],> 46 µM (inactive)
same,outcome,[4],inactive
same,Potency,[5],inactive
same,"activity change, negative = inhibition",[6]; at 57.5 µM (top of the series),5.3% (inactive)
same,max response,[6]; [20],6.03%
same,max response,[6]; [21],15.4%
same,outcome,[7],inactive
C=C(C)c1cc2cc(C(C)=O)c(O)cc2o1,Potency,[12],31.6 µM (active)
same,Potency,[10],inactive
same,Potency,[13],inactive
same,Potency,[14],inactive
same,"activity change, negative = inhibition",[6]; at 57.5 µM (top of the series),9.94% (inactive)
same,max response,[6]; [20],9.32%
same,max response,[6]; [21],19.8%
same,Potency,[15],inactive
same,outcome,[7],inactive
CN1CC[C@@]2(CCCN(C(=O)c3ccncc3)C2)C1,Potency,[16],> 11.4 µM (inactive)
same,outcome,[1],inactive
same,Potency,[17],inactive
same,outcome,[2],inactive
same,Potency,[3],> 46 µM (inactive)
same,Potency,[5],inactive
same,Potency,[10],inactive
same,"activity change, negative = inhibition",[6]; at 57.5 µM (top of the series),0.0036% (inactive)
same,max response,[6]; [20],5.11%
same,max response,[6]; [21],8.97%
same,outcome,[7],inactive
CN1CCC2(CC1)CCN(C(=O)c1ccco1)CC2,outcome,[1],inactive
same,"activity change, negative = inhibition",[8]; at 7.69 µM (top of the series),-4.13% (inactive)
same,outcome,[2],inactive
same,Potency,[3],> 46 µM (inactive)
same,outcome,[4],inactive
same,Potency,[5],inactive
same,outcome,[7],inactive
CN1C[C@H](C(=O)N[C@@]2(C)O[C@@]3(O)C4CCCN4C(=O)C(Cc4ccccc4)N3C2=O)C[C@H]2c3cccc4[nH]cc(c34)C[C@H]21 (some centres undefined),"activity change, negative = inhibition",[6]; at 57.5 µM (top of the series),12.3% (inactive)
same,max response,[6]; [20],8.55%
same,max response,[6]; [21],25.1%
COc1ccc2c(c1O)-c1c(OC)c(OC)cc3c1[C@H](C2)N(C)CC3,outcome,[1],inactive
same,Potency,[17],10 µM (active)
same,"activity change, negative = inhibition",[8]; at 17.2 µM (top of the series),-3.12% (inactive)
same,outcome,[2],inactive
same,Potency,[9],> 20.6 µM (inactive) and > 46 µM (inactive)
same,Potency,[3],> 20.6 µM (inactive) and > 46 µM (inactive)
same,outcome,[4],inactive
same,Potency,[5],inactive
same,Potency,[10],inactive
same,Potency,[18],inactive
same,"activity change, negative = inhibition",[6]; at 25.7 µM (top of the series),2.04% (inactive)
same,max response,[6]; [20],5.35%
same,max response,[6]; [21],2.2%
same,Potency,[15],inactive
COc1ccc2cc1Oc1ccc(cc1)C[C@H]1c3cc(c(OC)cc3CCN1C)Oc1c(OC)c(OC)cc3c1[C@@H](C2)N(C)CC3,"activity change, negative = inhibition",[6]; at 25.7 µM (top of the series),-4.24% (inactive)
same,max response,[6]; [20],-9.67%
same,max response,[6]; [21],-10.6%
CNCC[C@@H](Oc1ccc(C(F)(F)F)cc1)c1ccccc1,"activity change, negative = inhibition",[6]; at 57.5 µM (top of the series),1.23% (inactive)
same,max response,[6]; [20],-30.3%
same,max response,[6]; [21],-28.9%
O=C(NC[C@@H]1CCCCN1)c1cc(OCC(F)(F)F)ccc1OCC(F)(F)F,"activity change, negative = inhibition",[6]; at 25.7 µM (top of the series),-0.787% (inactive)
same,max response,[6]; [20],-18.7%
same,max response,[6]; [21],-19.7%
C[C@]12CC[C@H](O)CC1=CCC1C2CC[C@]2(C)C(=O)CC[C@@H]12 (some centres undefined),"activity change, negative = inhibition",[6]; at 57.5 µM (top of the series),0.778% (inactive)
same,max response,[6]; [20],-17.2%
same,max response,[6]; [21],-14.9%
same,Potency,[15],inactive
same,"activity, negative = inhibition",[19]; parasite line A,7.06% (inactive)
same,"activity, negative = inhibition",[19]; parasite line B,19% (inactive)
